The whole screen tested about 5,500 compounds, of which about 2,000 (36%) were called active. Inconclusive results (about 18%) are left out. Rule as the data show it: active = normalized growth mostly below about 0.91 (no sharp cut-off); inconclusive = no clear call, values can overlap the other calls; inactive = mostly above about 0.92. Some of the results follow.
Test: chemical genetic growth profiling, strain panel (AID 1159580);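 also: tested at 20 µM; growth read once vehicle control cultures reached saturation at 30 °C; 1 = growth at the plate median or of vehicle wells; lower values mean less growth of the strain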
Conditions: S. cerevisiae deletion strains, growth OD

Measured: normalized growth

NC(=O)c1ccccc1
inactive: locus YAL040C, strain CLN3, active compounds read low 0.923 | locus YCL061C, strain MRC1 (second series), active compounds read low 1.01 | locus YER002W, strain NOP16, active compounds read low 0.988 | locus YGR078C, strain PAC10, active compounds read low 0.997 | locus YGR229C, strain SMI1, active compounds read low 1.04 | locus YNL153C, strain GIM3, active compounds read low 1.01 | locus YNL175C, strain NOP13, active compounds read low 0.972 | locus YNL197C, strain WHI3, active compounds read low 0.979 | locus YNL224C, strain SQS1, active compounds read low 0.997 | locus YOR083W, strain WHI5 (second series), active compounds read low 0.952
